One test has as its system LCK. Conditions: concentration: 1 μM, replicates: in singlicate; n = 1.
The next test deals with LIMK1. To be noted: concentration: 1 μM, replicates: in singlicate; n = 1.
For the next test, the system named is LIMK2. To be noted: concentration: 1 μM, replicates: in singlicate; n = 1.
For another test, the system named is T1, LKB1.
T1 construct: gene STK11
Conditions: concentration: 1 μM, replicates: in singlicate; n = 1.

The test system of the next test is T2, LOK.
T2 construct: gene STK10
Conditions: concentration: 1 μM, replicates: in singlicate; n = 1.

The next test relates to LRRK2. Conditions: n = 1.
The next test relates to LTK. To be noted: concentration: 1 μM, replicates: in singlicate; n = 1.
The next test relates to LYN. To be noted: concentration: 1 μM, replicates: in singlicate; n = 1.
The next test concerns T3, LZK.
T3 construct: gene MAP3K13
Conditions: concentration: 1 μM, replicates: in singlicate; n = 1.

A further test relates to MAK. Conditions: concentration: 1 μM, replicates: in singlicate; n = 1.
[1] abbreviates: concentration: 1 μM, replicates: in singlicate.

Where two headings read alike, the source gives them in different places.

This note sets out measurements from publication PMC5540273 (PLoS ONE, 2017).
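Note: KINOMEscan kinase panel screen.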

Regarding `Cl.O=C(Nc1ccc(Oc2ccc3[nH]c(NC(=O)c4ccco4)nc3c2)cc1)Nc1cc(C(F)(F)F)ccc1F` [GW683134], the “%Inh” value is listed as 98.4% in the test on LCK; 17% in the test on LIMK1; 0% with LIMK2; 0% in the test with LKB1; 99.7% in the test on LOK; 65% with LRRK2 (setting [1]). For the same compound, the “%Inh” value in the test with LTK is on record as 74%; with LYN it was 70%; with LZK, 0%; in the test on MAK, 19%.

As for `CN(c1ccc2c(c1)nc(NCc1ccccc1)n2C)c1ccnc(Nc2ccc(CS(C)(=O)=O)cc2)n1.Cl` [GW811603], the “%Inh” value is 59% in the test on LCK; 1% in the test with LIMK1; 0% with LIMK2; 0% with LKB1; 99.5% in the test on LOK; 0% in the test on LRRK2 (setting [1]). Also, the “%Inh” value in the test with LTK is 37%; in the test on LYN, 52%; with LZK, 0%; in the test with MAK it was 33%.

`CC(C)NCC(Cc1ccccc1)NC(=O)c1cc(Br)c(-c2ccnc3[nH]ccc23)s1.Cl.Cl` (stereo not drawn) [GSK1383281]: the “%Inh” value with LCK was 11%; in the test with LIMK1 it was 0%; in the test with LIMK2, 11%; in the test with LKB1, 0%; with LOK it was 0%; in the test with LRRK2 (setting [1]) it was 0%. Also, the “%Inh” value in the test on LTK was found to be 0%; in the test with LYN it was 0%; in the test on LZK, 0%; in the test on MAK, 34%.

As to `Fc1cc(Cl)ccc1Nc1ccnc2cc(-c3ccc(CN4CCSCC4)o3)ccc12` [GW560106], the “%Inh” value is 98.4% with LCK; 0% with LIMK1; 0% with LIMK2; 11% with LKB1; 73% in the test on LOK; 22% in the test with LRRK2 (setting [1]). Also, the “%Inh” value in the test on LTK came out at 61%; with LYN it was 74%; in the test on LZK, 32%; with MAK, 32%.

On to `CN(C)c1ncnc2nc[nH]c12` [SKF-31736], for which the “%Inh” value came out at 0% in the test with LCK; 0% in the test with LIMK1; 0% in the test with LIMK2; 0% in the test with LKB1; 2% in the test with LOK; 0% with LRRK2 (1 µM). In addition, the “%Inh” value in the test on LTK is recorded as 0%; in the test with LYN it was 0%; in the test with LZK, 8%; in the test with MAK, 0%.

`CS(=O)(=O)c1cccc(CNc2nc(Nc3ccc4c(c3)CCC(=O)N4)ncc2C(F)(F)F)c1`: the “%Inh” value with LCK was found to be 0%; in the test with LIMK1 it was 0%; with LIMK2, 0%; in the test on LKB1 it was 34%; with LOK, 0%; in the test on LRRK2 (setting [1]), 16%. For the same compound, the “%Inh” value in the test on LTK is on record as 0%; in the test with LYN it was 16%; in the test with LZK, 0%; with MAK, 0%.

`Cc1cccc(Nc2nc(NCCN)ncc2C(N)=O)c1` [GSK1292139]: the “%Inh” value came out at 15% in the test on LCK; 0% in the test on LIMK1; 0% in the test on LIMK2; 24% in the test with LKB1; 0% with LOK; 0% in the test with LRRK2 (setting [1]). The “%Inh” value in the test with LTK is 26%; in the test on LYN it was 3%; with LZK, 0%; in the test with MAK, 15%.

Regarding `CC(C)c1nc(-c2ccc(F)c(NS(=O)(=O)c3c(F)cccc3F)c2)c(-c2ccnc(Nc3ccc(N4CCOCC4)nc3)n2)s1` [GSK1804250], the “%Inh” value with LCK is on record as 99.6%; in the test with LIMK1 it was 100%; in the test on LIMK2, 100%; in the test with LKB1, 0%; in the test with LOK, 99.3%; in the test on LRRK2 (setting [1]), 9%. The “%Inh” value in the test with LTK was found to be 6%; in the test on LYN it was 93.8%; in the test with LZK, 58%; in the test with MAK, 24%.

As for `COC(=O)Nc1nc2ccc(Oc3ccc(CC(=O)Nc4cc(C(F)(F)F)ccc4F)cc3)cc2[nH]1` [GW680903], the “%Inh” value is 22% in the test on LCK; 1% in the test with LIMK1; 7% in the test on LIMK2; 0% in the test on LKB1; 78% in the test on LOK; 33% in the test on LRRK2 (setting [1]). Further, the “%Inh” value in the test on LTK is recorded as 0%; in the test on LYN it was 7%; in the test with LZK it was 28%; in the test on MAK, 37%.

As to `Cc1ccccc1CC(=O)N1CCc2cc(-c3cn(C)c4ncnc(N)c34)ccc21` [GSK2603346], the “%Inh” value is 30% in the test with LCK; 0% with LIMK1; 0% with LIMK2; 0% with LKB1; 89% in the test on LOK; 21% with LRRK2 (setting [1]). For the same compound, the “%Inh” value was 23% in the test on LTK, 0% with LYN, 0% with LZK and 1% in the test on MAK.

Turning to `Cc1cc(-c2ccnc(Nc3cccc(C#N)c3)n2)cc(C)c1O` [GSK1440913], the “%Inh” value was determined as 18% in the test with LCK; 14% with LIMK1; 42% in the test with LIMK2; 86% in the test with LKB1; 17% in the test with LOK; 0% with LRRK2 (setting [1]). Besides, the “%Inh” value in the test with LTK stood at 0%; in the test with LYN, 20%; in the test on LZK, 0%; in the test on MAK, 36%.

`Cc1ccc(NC(=O)c2ccc(Cl)c(Cl)c2)cc1-c1ccc(C(=O)Nc2ccncc2)cc1` [GSK1398460]: the “%Inh” value amounted to 91.9% in the test with LCK; 19% with LIMK1; 0% in the test on LIMK2; 0% with LKB1; 0% with LOK; 0% in the test on LRRK2 (setting [1]). For the same compound, the “%Inh” value in the test with LTK worked out at 11%; in the test on LYN, 83%; in the test on LZK, 0%; with MAK it was 100%.

For the compound `Cc1ccc(O)cc1Nc1ccnc2cc(-c3ccc(CN4CCCCC4)o3)ccc12` [GW557777], the “%Inh” value came out at 99.7% with LCK; 6% with LIMK1; 8% with LIMK2; 0% with LKB1; 17% with LOK; 19% in the test with LRRK2 (setting [1]). For the same compound, the “%Inh” value in the test on LTK worked out at 0%; with LYN it was 95.3%; with LZK, 0%; in the test on MAK, 0%.

`CCNC(=O)/C=C/c1n[nH]c2cc(Sc3ccccc3C(=O)NC)ccc12`: the “%Inh” value with LCK was determined as 11%; in the test with LIMK1, 25%; with LIMK2, 11%; in the test with LKB1, 0%; in the test with LOK it was 27%; in the test with LRRK2 (setting [1]) it was 0%. The “%Inh” value in the test on LTK was 0%; in the test with LYN, 16%; with LZK, 14%; in the test on MAK it was 26%.

In the case of `CSc1ccc(NC2=C(c3ccc(Cl)cc3)C(=O)NC2=O)cc1` [SB-317658], the “%Inh” value in the test with LCK came out at 0%; with LIMK1, 11%; in the test with LIMK2 it was 1%; with LKB1 it was 54%; in the test on LOK, 29%; with LRRK2 (setting [1]), 43%. The “%Inh” value with LTK stood at 27%; in the test with LYN, 26%; in the test with LZK, 0%; in the test on MAK it was 37%.
